# Assay outcomes (PubChem BioAssay)
# PLK1 PBD inh = qHTS for Inhibitors of PLK1-PDB (polo-like kinase 1 - polo-box domain): Primary Screen. Serine/threonine-protein kinase PLK1 (Homo sapiens), P53350. Plk1 PBD binding of FITC phosphopeptide, fluorescence polarization. Potency, µM, usual class: inhibitors. hit rate 2.8% among 360,000; note: series mostly up to about 57 µM; nearly all actives have a fitted effect of over 65% in size
# RORgamma inh = qHTS for inhibitors of ROR gamma transcriptional activity; AID 2551, 2010; Potency, µM (series often up to 53.6 µM), actives largely listed as inhibitors; hit rate 5.4% among 310,000; Drosophila S2 Gal4-RORgamma UAS-luciferase reporter, 20 h; Nuclear receptor ROR-gamma (Mus musculus), P51450; note: nearly all actives have a fitted effect of over 60% in size
# Target sequence (P51450 whole entry, looked up, the tested form may be a part): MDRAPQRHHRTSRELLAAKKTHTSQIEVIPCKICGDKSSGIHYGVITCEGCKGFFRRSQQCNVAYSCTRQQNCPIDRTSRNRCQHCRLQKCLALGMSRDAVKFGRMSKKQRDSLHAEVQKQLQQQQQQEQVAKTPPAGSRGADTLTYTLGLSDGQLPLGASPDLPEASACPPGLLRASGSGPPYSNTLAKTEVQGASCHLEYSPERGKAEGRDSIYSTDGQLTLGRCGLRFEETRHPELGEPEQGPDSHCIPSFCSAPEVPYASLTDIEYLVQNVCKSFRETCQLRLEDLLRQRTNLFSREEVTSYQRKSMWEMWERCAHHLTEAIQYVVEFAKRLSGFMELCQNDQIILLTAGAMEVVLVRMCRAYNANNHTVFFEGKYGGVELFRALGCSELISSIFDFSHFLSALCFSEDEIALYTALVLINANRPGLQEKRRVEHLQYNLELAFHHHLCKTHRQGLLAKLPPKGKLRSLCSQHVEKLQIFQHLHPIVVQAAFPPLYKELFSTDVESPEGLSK
#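 Drosophila Schneider cells stably carrying a metallothionein-driven Gal4 DBD–ROR gamma fusion and a UAS-Photinus luciferase reporter were exposed to compound for 1 hr, then induced with copper sulfate (700 uM final) for 20 hr at ambient temperature before luminescence reading.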
# VP16 counter = VP16 counterscreen qHTS for inhibitors of ROR gamma transcriptional activity; Drosophila S2 Gal4-VP16 UAS-luciferase, luminescence, 20 h; Potency, µM (top dose mostly 53.6 µM), actives largely listed as inhibitors; hit rate 3.5% among 310,000; AID 2546, 2010;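 note: Gal4-VP16 expression switched on by copper sulfate through the metallothionein promoter; nearly all actives have a fitted effect of over 50% in size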
# Sfp PPTase inh = qHTS Assay for Inhibitors of Bacillus subtilis Sfp phosphopantetheinyl transferase (PPTase); Potency, µM, actives largely listed as inhibitors; Biochemical Sfp PPTase activity, qHTS; hit rate 3.5% among 310,000; 4'-phosphopantetheinyl transferase ffp (Bacillus subtilis), Q9F4F7; AID 1490, 2009;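 note: the enzyme is Sfp with the accession as filed and its product quenches rhodamine fluorescence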
#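 Buffer: 50 mM Hepes-Na pH 7.6, 10 mM MgCl2, 0.01% Nonidet P-40, 0.01% BSA. Enzyme 15 nM, pre-exposed to compound 15 min; substrates then added and fluorescence change tracked over 30 min.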
# ALDH1A1 inh = qHTS Assay for Inhibitors of Aldehyde Dehydrogenase 1 (ALDH1A1) | Aldehyde dehydrogenase 1A1 (Homo sapiens), P00352 | Purified ALDH1A1, NADH fluorescence, propionaldehyde substrate | Potency, µM (series often up to 75.3 µM), actives largely listed as inhibitors | hit rate 7.3% among 220,000; active = well fitted inhibition curve with a large enough effect, not every such curve was filed as active; inconclusive = small, poorly fitted or top-dose-only effect, or another doubt; inactive = no such curve, though single readings can be large or run the other way
# A number is an active result; - = inactive; ? = inconclusive; . = no result shown; [ ] = remark or other dose. The list is not random: actives were taken first. Their share in the collection is about 12%. Unless noted, calls come from the whole dose curve; as a rule, active = well fitted curve in the direction sought with a large enough effect; inconclusive = small, poorly fitted or top-dose-only effect, or another doubt; inactive = no such curve, though single readings can be large; an effect the other way counts as inactive or inconclusive.
SMILES,PLK1 PBD inh,RORgamma inh,VP16 counter,Sfp PPTase inh,ALDH1A1 inh
Cc1ccc(SCC2(O)CCN(S(=O)(=O)c3ccc(Cl)cc3)CC2)cc1,-,?,?,-,?
COc1ccc(N2CCC(CNC(=S)Nc3cccc(C)c3)C2)cc1 (stereo not given),?,3.98µM,5.01µM,-,25.1µM
CC(=O)c1ccc(NC(=O)C(C)Sc2nnc(-c3ccncc3)n2C2CC2)cc1 (stereo not given),-,.,.,.,.
CC1(C2CC2)NC(=O)N(CC(=O)N2CCN(c3ccccc3Cl)CC2)C1=O (stereo not given),-,.,.,.,.
COc1ccc(S(=O)(=O)N(C)CC(=O)Nc2ccccc2SC)cc1,-,-,-,-,-
Fc1ccccc1Cn1nnc2c(NCCc3ccccn3)ncnc21,-,-,-,-,7.9µM
CCC(=O)Nc1ccc(NC(=O)/C=C/c2ccc(Cl)cc2)cc1,30µM,?,-,-,-
COc1ccc(N2CCCC2)c(NC(=O)c2ccc([N+](=O)[O-])o2)c1,23.8µM,-,-,-,.
COC1C(O)C(CO)OC1n1cnc2c(NC3CCCCC3)ncnc21 (stereo not given),.,-,-,-,.
O=C(COC(=O)Cn1nnc2ccccc21)Nc1ccccc1Br,30µM,-,-,-,-
C=CCOc1ccc(CC(=O)O)cc1Cl,.,-,-,-,-
O=C(NC(=S)N1CCCC1)c1ccccc1,-,3.98µM,7.08µM,-,.
CCN=c1scc(-c2ccco2)n1/N=C/c1ccc(O)cc1,-,0.1µM,0.5µM,35µM,20µM
CCN(CC)C(=O)c1cccc(-c2csc(C(O)c3cccc(Cl)c3)n2)c1 (stereo not given),-,.,.,.,.
O=c1c(-c2cccs2)nc2cnc(N3CCNCC3)nc2n1Cc1cccs1,.,17.8µM,8.91µM,17.8µM,?
O=C(CSC1=NC(=O)C(c2ccccc2)C(=O)N1)Nc1ccccc1Cl (stereo not given),-,-,-,-,20µM
COc1ccc(CNC(=O)CC[C@H]2O[C@@H](n3cnc4c(NC(=O)c5ccccc5)ncnc43)[C@H](O)[C@@H]2O)cc1,-,.,.,.,.
NNc1nc(-c2ccccc2)c2cc(Cl)ccc2n1,-,13µM,-,-,.
O=C(NC(=S)NCc1ccncc1)c1ccccc1,-,-,-,-,-
CCC(CC)C(=O)N(CCc1ccc(OC)cc1)Cc1nc2ccccc2c(=O)[nH]1,-,5.01µM,10µM,-,-
CC(C)Cc1nc(N2CCN(C(=O)c3ccccc3)CC2)c(C#N)c2c1CCC2,-,35µM,40µM,?,?
CN1CCCCCC1=Nc1ccc([N+](=O)[O-])cc1,-,.,.,.,.
COc1ccc(NC(=O)C2CCN(S(=O)(=O)c3ccc(N4CCCC4=O)cc3)CC2)cc1OC,-,-,-,-,.
O=C(Nc1ccc(S(=O)(=O)Nc2ncccn2)cc1)c1nn(Cc2ccccc2)c(=O)c2ccccc12,-,-,-,-,.
CC(=O)c1ccc(Sc2nnc(C)s2)c([N+](=O)[O-])c1,-,-,-,-,-
SMILES,PLK1 PBD inh,RORgamma inh,VP16 counter,Sfp PPTase inh,ALDH1A1 inh
COc1ccc(NC(=S)N/C(=N/S(=O)(=O)c2ccc(C)cc2)c2ccccc2)cc1,-,-,-,50.1µM,?
Cc1cc(N)n2ncc(-c3ccccc3)c2n1,-,-,-,-,?
C[C@@H](NC(=O)c1nc[nH]c1C(=O)NCc1ccccc1)c1ccccc1,-,.,.,.,.
CC(=O)N1c2ccc(S(=O)(=O)N3CCC(C(=O)Nc4cc(C)ccn4)CC3)cc2CC1C (stereo not given),-,-,-,-,.
Cc1ccc2cc(C(c3nnnn3C3CCCC3)N3CCN(c4ccc(F)cc4)CC3)c(=O)[nH]c2c1 (stereo not given),-,-,-,35µM,11µM
CCNS(=O)(=O)c1ccc(CCC(=O)Nc2ccc3c(c2)OCCO3)cc1,-,-[1.91 µM],-,-,.
COc1ccc(S(=O)(=O)/N=C2\C=C(Nc3ccc(O)cc3)C(=O)c3ccccc32)cc1,-,10µM,5.6µM,-,.
C[C@@]1(O)CCOC(=O)C1,.,-,-,-,-
Cc1ccc(CN2CCC(C(=O)c3ccc(F)cc3)CC2)cc1,-,.,.,.,.
COc1ccc(Cl)cc1S(=O)(=O)N1CCCC1=O,27µM,-,-,-,-
COc1ccccc1-c1cc(C(F)(F)F)nc(S(=O)(=O)CCCC(=O)Nc2cccnc2Cl)n1,-,4µM,8.9µM,-,?
